Hits are enriched below; roughly 3.6% of the tested compounds scored in any of these assays.
Pf apPOL block: Pf-apPOL DNA polymerase inhibition; inhibition, % at 10 µM; 0.25% of 210,000 active; Recombinant Pf-apPOL, molecular beacon fluorescence, 1.5 h; AID 1794808
mHTT CaM bind: inhibitors of human mutant huntingtin-calmodulin interaction; AlphaScreen His-mHTT/GST-CaM binding, luminescence; inhibition, % at 15 µM; 3.6% of 190,000 active; AID 1671202;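 note: 0% = both proteins with DMSO and 100% = one protein alone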
Target sequence (P42858 whole entry, looked up, stated change not applied): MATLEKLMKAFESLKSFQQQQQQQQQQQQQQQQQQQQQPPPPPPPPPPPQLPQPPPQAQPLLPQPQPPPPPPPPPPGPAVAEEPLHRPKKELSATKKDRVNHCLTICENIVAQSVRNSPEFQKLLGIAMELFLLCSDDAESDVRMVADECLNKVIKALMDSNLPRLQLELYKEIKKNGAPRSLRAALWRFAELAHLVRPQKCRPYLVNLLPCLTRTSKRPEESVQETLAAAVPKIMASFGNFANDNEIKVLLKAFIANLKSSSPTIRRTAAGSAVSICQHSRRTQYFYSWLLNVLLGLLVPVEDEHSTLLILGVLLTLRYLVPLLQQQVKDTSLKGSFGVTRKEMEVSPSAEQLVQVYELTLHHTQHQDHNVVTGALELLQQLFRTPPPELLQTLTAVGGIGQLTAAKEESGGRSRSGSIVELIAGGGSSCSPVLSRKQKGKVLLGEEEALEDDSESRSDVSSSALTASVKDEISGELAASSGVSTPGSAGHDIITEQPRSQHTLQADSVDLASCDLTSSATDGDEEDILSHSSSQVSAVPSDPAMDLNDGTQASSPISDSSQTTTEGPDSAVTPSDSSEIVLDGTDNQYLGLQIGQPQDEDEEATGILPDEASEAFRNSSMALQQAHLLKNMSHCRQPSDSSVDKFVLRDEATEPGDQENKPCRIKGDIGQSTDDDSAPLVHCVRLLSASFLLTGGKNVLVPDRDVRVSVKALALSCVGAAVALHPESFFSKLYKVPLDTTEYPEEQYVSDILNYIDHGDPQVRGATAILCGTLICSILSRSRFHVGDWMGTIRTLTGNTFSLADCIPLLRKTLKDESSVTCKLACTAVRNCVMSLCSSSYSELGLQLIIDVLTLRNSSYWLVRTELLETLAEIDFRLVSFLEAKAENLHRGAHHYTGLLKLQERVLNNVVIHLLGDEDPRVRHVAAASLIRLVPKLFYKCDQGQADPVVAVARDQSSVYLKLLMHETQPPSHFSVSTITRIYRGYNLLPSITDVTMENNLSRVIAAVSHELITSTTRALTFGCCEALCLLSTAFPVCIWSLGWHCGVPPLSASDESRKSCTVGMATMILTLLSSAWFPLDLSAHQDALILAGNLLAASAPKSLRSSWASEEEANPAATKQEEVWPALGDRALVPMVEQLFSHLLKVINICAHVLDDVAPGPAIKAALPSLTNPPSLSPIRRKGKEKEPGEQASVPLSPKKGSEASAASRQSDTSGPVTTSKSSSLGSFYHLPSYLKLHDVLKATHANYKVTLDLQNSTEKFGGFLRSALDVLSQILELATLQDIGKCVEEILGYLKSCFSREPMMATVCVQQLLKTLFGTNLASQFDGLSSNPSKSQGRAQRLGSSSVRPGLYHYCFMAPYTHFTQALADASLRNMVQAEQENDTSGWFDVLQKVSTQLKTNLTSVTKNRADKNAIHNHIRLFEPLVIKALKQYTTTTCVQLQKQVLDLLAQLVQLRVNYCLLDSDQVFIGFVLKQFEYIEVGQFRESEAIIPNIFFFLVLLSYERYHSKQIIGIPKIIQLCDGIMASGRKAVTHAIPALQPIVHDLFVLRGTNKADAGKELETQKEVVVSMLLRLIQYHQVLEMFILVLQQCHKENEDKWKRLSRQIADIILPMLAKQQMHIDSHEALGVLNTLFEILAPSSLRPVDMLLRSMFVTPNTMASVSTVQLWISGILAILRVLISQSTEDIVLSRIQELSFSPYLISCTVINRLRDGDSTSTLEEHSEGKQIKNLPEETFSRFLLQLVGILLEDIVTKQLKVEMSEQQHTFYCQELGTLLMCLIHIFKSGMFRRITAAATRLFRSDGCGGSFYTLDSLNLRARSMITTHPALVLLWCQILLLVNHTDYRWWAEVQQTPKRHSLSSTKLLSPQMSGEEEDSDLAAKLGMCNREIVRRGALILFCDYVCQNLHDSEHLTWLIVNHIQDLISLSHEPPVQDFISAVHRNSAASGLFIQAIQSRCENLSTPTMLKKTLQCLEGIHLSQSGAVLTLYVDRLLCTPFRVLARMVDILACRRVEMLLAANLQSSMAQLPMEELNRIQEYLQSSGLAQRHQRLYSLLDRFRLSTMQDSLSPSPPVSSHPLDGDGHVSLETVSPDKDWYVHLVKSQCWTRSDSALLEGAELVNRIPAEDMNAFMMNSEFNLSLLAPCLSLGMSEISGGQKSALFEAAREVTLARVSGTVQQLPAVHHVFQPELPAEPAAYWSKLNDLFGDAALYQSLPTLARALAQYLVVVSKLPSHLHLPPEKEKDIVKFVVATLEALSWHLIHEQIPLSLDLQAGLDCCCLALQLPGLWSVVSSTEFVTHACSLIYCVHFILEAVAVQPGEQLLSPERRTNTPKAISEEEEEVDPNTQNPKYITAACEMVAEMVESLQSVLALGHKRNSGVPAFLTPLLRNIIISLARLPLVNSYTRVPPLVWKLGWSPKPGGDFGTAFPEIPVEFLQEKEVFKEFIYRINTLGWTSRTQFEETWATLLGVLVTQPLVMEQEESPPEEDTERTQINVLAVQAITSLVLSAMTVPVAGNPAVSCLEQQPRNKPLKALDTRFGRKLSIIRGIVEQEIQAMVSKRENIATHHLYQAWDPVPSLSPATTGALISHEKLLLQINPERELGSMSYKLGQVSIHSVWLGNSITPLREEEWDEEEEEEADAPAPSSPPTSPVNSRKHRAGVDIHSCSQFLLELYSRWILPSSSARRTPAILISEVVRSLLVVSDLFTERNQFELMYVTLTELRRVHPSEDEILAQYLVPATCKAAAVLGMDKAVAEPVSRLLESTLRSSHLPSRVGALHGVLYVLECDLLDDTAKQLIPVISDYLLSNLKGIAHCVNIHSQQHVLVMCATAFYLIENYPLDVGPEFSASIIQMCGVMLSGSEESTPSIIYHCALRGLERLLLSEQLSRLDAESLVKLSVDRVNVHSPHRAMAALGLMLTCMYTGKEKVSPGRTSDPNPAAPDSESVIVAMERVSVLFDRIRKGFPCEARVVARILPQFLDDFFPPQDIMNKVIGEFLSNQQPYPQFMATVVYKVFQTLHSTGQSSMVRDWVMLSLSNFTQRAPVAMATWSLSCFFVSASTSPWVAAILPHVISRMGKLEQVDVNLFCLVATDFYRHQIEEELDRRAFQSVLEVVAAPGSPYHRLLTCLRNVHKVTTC
Starred values were filed as active, the others as inactive; / = no result shown. Cut-off read from the data, not from the text of the source: active = inhibition above about 50%; inactive = the rest.

SMILES	Pf apPOL block	mHTT CaM bind
COc1cccc2c1OC1(C)CC2NC(=O)N1c1cccc(C(=O)NCc2cccnc2)c1 (stereo unspecified)	-2.9	0.0
O=C(NCCc1cccs1)C1Cc2ccccc2N2CCN(c3ccccc3)CC12 (stereo unspecified)	-3.5	94.7*
CCN(CC)c1nc2cc(C(=O)OC)ccc2c(=O)n1-c1cc(F)cc(F)c1	-3.0	-14.5
CCCNc1nc(C)nc2c1c(C)nn2-c1ccc(C)cc1	7.8	-17.2
COc1cccc(-c2cc3n(n2)CCCN(C(=O)Nc2ccccc2)C3)c1	-7.1	15.2
COc1ccc(OC)c(S(=O)(=O)c2ccc([N+](=O)[O-])cc2Cl)c1	-9.9	/
COc1ccc(S(=O)(=O)n2c([N+](=O)[O-])cnc2C)cc1OC	-3.5	2.0
COc1ccc(Cn2c(Cl)cc(=O)[nH]c2=O)cc1[N+](=O)[O-]	-2.1	-1.0
CSc1ccc(N2CC(c3nnc(NC(=O)c4cccc(C)c4)o3)CC2=O)cc1 (stereo unspecified)	-3.8	3.0
COCCc1nc(C2CCCN(C(=O)COc3ccccc3)C2)n[nH]1 (stereo unspecified)	-0.2	3.1
CN1C/C(=C/c2ccco2)C(=O)/C(=C/c2ccco2)C1	/	30.1
N#CC1=C(N)Oc2n[nH]c(-c3ccccn3)c2C1c1ccco1 (stereo unspecified)	-0.2	91.0*
COc1cc(C(=O)NCCc2ccccc2)c([N+](=O)[O-])cc1OC	-0.4	-4.5
CCCCC[C@@H](C)N1C[C@@H](COCc2ccccc2)Oc2cc(N3CC[C@@H](O)C3)ccc2S1(=O)=O	-2.1	99.2*
CCN1c2cc(C)ccc2-n2cccc2C12CCN(C(=O)NC(C)C)CC2	1.9	99.5*
O=S(=O)(c1cc(Cl)ccc1Cl)n1nnc2ccccc21	0.3	57.0*
Cc1cccc(C2=NN(c3ccccc3)[C@H](CO)[C@H]2c2ccccc2)c1	-3.4	87.3*
COc1ccc(OC)c(NC(=O)c2c(NCc3cccc(OC)c3OC)sc3c2CCC3)c1	-13.1	59.0*
COc1ccc(OC)c(N2CCN(Cc3ccc(F)cc3)C(C)C2=O)c1 (stereo unspecified)	4.0	73.8*
O=C(NC1CCCCC1)c1cnc(N2CCN(c3ccccn3)CC2)c2ccccc12	-6.2	4.0
Cc1cc(C)nc(Nc2nc(C(=O)NCCOc3ccc(F)cc3)cs2)n1	-38.5	91.4*
CS(=O)(=O)N(Cc1ccccc1)c1ccccc1C(=O)NCCSc1ccc(Cl)cc1	-11.8	52.0*
COc1ccc(/C=C/c2nc(N)nc(-c3ccccc3O)n2)cc1	-5.2	32.0
O=C1[C@H](Cc2ccccc2)NC/C=C\C[C@@H](c2ccc(Cl)cc2)N1Cc1ccccc1	-3.4	92.9*
CCCNC(=O)c1nnn(-c2ccc(C)c(C)c2)c1-c1ccncc1	-3.3	-4.9
SMILES	Pf apPOL block	mHTT CaM bind
Cn1ccc2c(N(Cc3ccccc3)Cc3ccccc3)cc3c(c21)C1CCC3C1 (stereo unspecified)	-1.9	12.2
NC(=O)c1cc(-c2ccccc2F)nc2ccccc12	3.3	-0.6
Cc1ccccc1-n1nc2c(c1NC(=O)c1cccc(C(F)(F)F)c1)CSC2	-8.7	100.0*
COc1cccc(C2CC(=O)C3=C(C2)Nc2ccccc2NC3c2ccc(C(F)(F)F)cc2)c1 (stereo unspecified)	-13.0	53.0*
O=C1CSc2ccc(NC(=O)C3CCCC3)cc2N1	/	-0.9
Oc1ccc(/C=C/c2nc(-c3ccccc3O)n(-c3ccccc3)n2)cc1	6.3	92.0*
CCCCc1ccc(/C=C(\C#N)C(N)=S)s1	/	63.1*
COc1ccc(-c2n[nH]c3c2C(c2ccc(OC)c(OC)c2)N(c2ccccc2)C3=O)cc1 (stereo unspecified)	-4.0	19.0
CC1=CC(=O)C(C(C)C)=CC1=NS(=O)(=O)c1ccc([N+](=O)[O-])cc1	-6.4	50.0
CSc1ccccc1NC(=O)Cc1sc(-c2ccccc2)nc1C	-4.0	-4.3
O=C1OC(c2ccccc2)=N/C1=C/c1ccc(-c2ccc(Cl)c(C(=O)O)c2)o1	-2.2	20.0
COC(=O)c1cnc2nc(C)ccc2c1Nc1ccc(Cl)cc1	-8.1	62.0*
CCOc1ccc(C(=O)Nc2ccccc2N2CCOCC2)cc1Br	-5.5	-10.1
CC1=C(C(=O)Nc2ccc(C)cn2)C(c2ccc(C)cc2)C2=C(CCCC2=O)N1 (stereo unspecified)	-0.2	9.0
CC1C(=O)N(Cc2cn(CCC3OCCCO3)nn2)CCS(=O)(=O)N1Cc1ccc(-c2ccc(F)nc2)cc1 (stereo unspecified)	-14.3	14.6
CCc1cc(-c2[nH]ncc2-c2cscn2)c(O)cc1O	-3.0	24.0
CCn1c(N2CCC(C(=O)NCc3ccc4c(c3)OCO4)CC2)cc(=O)n(C)c1=O	-2.7	41.7
Cc1ccc(NC(=O)C2CCCN(c3nccc4sccc34)C2)cc1F (stereo unspecified)	-6.7	-5.1
CC1=NN(c2ccccc2)C(=O)/C1=C/c1ccc(Br)s1	2.1	46.0
NNC(=O)CON=Cc1ccc(Cl)cc1Cl	-0.3	/
CCOc1ccc(NC(=O)C2CCN(c3cc(=O)n(C)c(=O)n3CC)CC2)cc1	-1.8	60.7*
OCCN(Cc1ccccc1)CC(O)COc1cccc2ccccc12 (stereo unspecified)	-11.2	12.2
CCOc1cc(/C=C(\C#N)c2nc3ccccc3[nH]2)cc(I)c1O	-0.2	88.0*
O=C(O)c1cccc2c1NC(c1cccc(Br)c1)C1CC=CC21 (stereo unspecified)	3.3	92.0*
CC(=O)N1CCCC(c2ccnc(Nc3cccc(F)c3)n2)C1 (stereo unspecified)	-1.6	31.5
SMILES	Pf apPOL block	mHTT CaM bind
CCOc1cc(/C=C(\C#N)c2nc3ccc(C)cc3[nH]2)cc(I)c1O	-1.0	80.0*
CC(C)c1cc(C2CCCN2Cc2cccs2)no1 (stereo unspecified)	-0.3	-9.3
CCNS(=O)(=O)c1cccnc1Nc1cccc(Cl)c1	-2.1	-13.9
Cc1ccc(C(=O)NC2CCCCC2NC(=O)c2ccc(C)cc2)cc1 (stereo unspecified)	-16.3	0.5
O=S(=O)(c1ccccc1)c1nc(C(c2ccccc2)c2ccccc2)oc1N1CCOCC1	2.5	26.0
CN(CC(=O)N1CCCC1)S(=O)(=O)c1ccc(Cl)cc1	51.3*	-4.2
CCc1nc(-c2nnn(-c3ccc(F)cc3)c2C)no1	-1.7	-10.6
Cc1ccc(S(=O)(=O)N2CCC(CCNC(=O)Nc3ccccc3)CC2)cc1	-2.6	52.6*
O=S(=O)(NCCCCCc1nc2ccccc2[nH]1)c1ccc(Cl)c(Cl)c1	-4.1	66.0*
N#CCOc1nc(-c2ccccc2)cc(-c2ccco2)c1C#N	0.4	/
CCOc1ccc(C2Oc3c(cc(Br)cc3OC)C=C2[N+](=O)[O-])cc1OCC (stereo unspecified)	-2.9	62.0*
CCCN1C(=O)/C(=C\c2nc3ccccc3c(=O)n2-c2ccc(OC)cc2)c2ccccc21	-34.0	3.0
CC1CCN(C(=O)C2CC(=O)N(C3CCN(Cc4ccccc4)CC3)C2)CC1 (stereo unspecified)	-0.4	8.0
COc1ccccc1CNC(=O)c1sc2nc(C)nc(N3CCN(C)CC3)c2c1C	-5.0	8.0
O=c1c2c(-c3ccccc3)csc2nc2c3ccccc3c(NCc3ccco3)nn12	1.1	100.0*

High-throughput results as filed in PubChem BioAssay.
